# Where “and” joins values, the source holds several entries; their conditions need not be identical. Equal values may be shown once. Inconclusive results are not listed. A call without a number means that no potency is given here. More than one record can exist for a structure, and the calls need not agree. Calls of active or inactive are those of the source. Unless noted, calls follow the shape of the dose curve; as a rule, active = well fitted curve in the direction sought with a large enough effect in the repeat runs; inconclusive = weak or mixed curves; inactive = no such curve, though single readings can be large; an effect the other way counts as inactive or inconclusive.
# Columns and labels:
# [1] = qHTS assay to identify small molecule agonists of the hypoxia (HIF-1) signaling pathway - cell viability counter screen (AID 1224844; calls by dose curve; also: nearly all actives have a fitted effect of over 50% in size; also: potency is read from the fitted curve at half-maximal effect)
# Outline: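 Multiplexed with the HRE beta-lactamase assay, this viability read used CellTiter-Glo luminescence (30 min, RT) on HRE-bla ME-180 cells treated 17 hrs with compounds in 0.5% dialyzed FBS medium.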
# [2] = qHTS assay to identify small molecule agonists of H2AX (AID 1224845; active = well fitted activation curve with a large enough effect in the signal ratio in the repeat runs, not every such curve was filed as active; the % refers to the signal ratio)
# Outline: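 Wild-type CHO-K1 cells, plated overnight, exposed 3hr at 37C to 15 concentrations (0.76% DMSO final). Lysed, then HTRF anti-pH2AX (S139) cryptate and anti-H2AX-d2 antibodies, 24 hr room temperature; 665/620 nm emission read.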
# [3] = qHTS assay to identify small molecule agonists of the hypoxia (HIF-1) signaling pathway (AID 1224846; active = well fitted activation curve with a large enough effect in the signal ratio in the repeat runs, not every such curve was filed as active; the % refers to the signal ratio; also: potency is read from the fitted curve at half-maximal effect)
# Outline: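 Hypoxia-pathway activation was scored as increased beta-lactamase from an HRE-controlled reporter in ME-180 cells; plated at 2,000 cells per well with 0.5% dialyzed FBS, they were exposed 17 hrs to compounds and then given CCF4-AM.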
# [4] = qHTS assay to identify small molecule agonists of H2AX - cell viability counter screen (AID 1224847; calls by dose curve; also: nearly all actives have a fitted effect of over 30% in size; also: potency is read from the fitted curve at half-maximal effect; as to activity change, negative = cytotoxicity: top concentration of the series differs between compounds)
# Outline: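 Counter-screen for viability: CellTiter-Glo ATP luminescence read after 3 h compound treatment (15-point titration, 0.76% DMSO final) of CHO-K1 cells at 37C, with 30 min room-temperature reagent incubation.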
# [5] = qHTS assay to identify small molecule antagonists of the estrogen related receptor (ERR) signaling pathway from Tox21 library (AID 1224848); also: nearly all actives have a fitted effect of over 50% in size; also: potency is read from the fitted curve at half-maximal effect
# Outline: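 ERR reporter cell line (from NTP) seeded 2,000 cells/well, rested 6 h at 37 C/5% CO2, then pin-dosed with compounds in DMSO. After 18 h at 37 C, ONE-Glo added; luminescence read after 30 min at room temperature.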
# [6] = qHTS assay to identify small molecule agonists of the estrogen related receptor (ERR) signaling pathway from Tox21 library (AID 1224849; calls by dose curve; also: nearly all actives have a fitted effect of over 15% in size); conditions: ERR reporter cell line, ONE-Glo luciferase, 18 h
# Outline: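 Six hours post-seeding at 37 C/5% CO2, ERR cells receive DMSO-solubilised compounds; after 18 h at 37 C, ONE-Glo reagent is applied and luminescence recorded.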
# [7] = qHTS RealTime-Glo MT Cell Viability Assay in HepG2 cells - 24 hour (AID 1224867); also: nearly all actives have a fitted effect of over 50% in size; also: potency is read from the fitted curve at half-maximal effect
# Outline: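 Luminescence read-out: viable HepG2 cells reduce a prosubstrate to a NanoLuc substrate, giving a signal proportional to live cell number. Reads taken at 0, 8, 16, 24, 32 and 40 h of compound exposure at 37 C.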
# [8] = qHTS RealTime-Glo MT Cell Viability Assay in HEK293 cells - 32 hour (AID 1224868); also: nearly all actives have a fitted effect of over 50% in size; also: potency is read from the fitted curve at half-maximal effect; as to activity change, negative = cytotoxic: top concentration of the series differs between compounds
# Outline: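 Nonlytic real-time viability readout: viable cells convert prosubstrate to NanoLuc substrate, giving luminescence proportional to live cell number. HEK293, 600 cells/well, compound added after 5 h, continuous culture at 37 C.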
# [9] = qHTS RealTime-Glo MT Cell Viability Assay in HepG2 cells - 40 hour (AID 1224870); also: nearly all actives have a fitted effect of over 50% in size; also: potency is read from the fitted curve at half-maximal effect
# Outline: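 HepG2 cells (600/well) mixed with RealTime-Glo MT reagent, settled 5 h at 37 C/5% CO2 before compound addition. Nonlytic NanoLuc luminescence from viable-cell prosubstrate reduction read repeatedly during 40 h treatment at 37 C.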
# [10] = A CellTox Green Cytotoxicity Assay to monitor cytotoxicity in HEK293 cells - 0 hour (AID 1224869); also: nearly all actives have a fitted effect of over 50% in size; also: potency is read from the fitted curve at half-maximal effect
# Outline: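 Seeding of HEK293 cells together with cytotoxicity dye preceded a 5 h incubation at 37 C/5% CO2. Test compounds in DMSO were then added and fluorescence monitored across 40 h.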
compound,measurement,setting,value
Cc1occc(=O)c1OC(=O)C(C)C,Potency,[1],inactive
same,Potency,[2],inactive
same,Potency,[3],inactive
same,Potency,[4],inactive
same,Potency,[5],inactive
same,"activity change, positive = activation",[6]; at 92.4 µM (top of the series),1.53% (inactive)
same,Potency,[7],inactive
same,Potency,[8],inactive
same,Potency,[9],inactive
COC(=O)c1cccc(C(=O)OC)c1,Potency,[1],inactive
same,Potency,[2],inactive
same,Potency,[3],inactive
same,Potency,[4],inactive
same,Potency,[7],inactive
same,Potency,[8],inactive
same,Potency,[10],inactive and 43.6 µM (active)
same,Potency,[9],inactive
COC(=O)[C@H]1[C@H]2C[C@@H]3c4[nH]c5cc(OC)ccc5c4CCN3C[C@H]2C[C@@H](OC(=O)c2cc(OC)c(OC)c(OC)c2)[C@@H]1OC,Potency,[1],24.5 µM (active) and 31.8 µM (active) and inactive
same,Potency,[2],inactive
same,Potency,[4],inactive
same,Potency,[5],24.3 µM (active) and 19.9 µM (active) and 26.6 µM (active)
same,"activity change, positive = activation",[6]; at 42.5 µM (top of the series),-35.9% (inactive)
same,"activity change, positive = activation",[6]; at 92.4 µM (top of the series),-60.3% (inactive) and -57.9% (inactive)
same,Potency,[8],5.48 µM (active) and 6.34 µM (active) and 9.52 µM (active)
same,Potency,[9],inactive
CC1COC(=O)O1 (centres undefined),Potency,[1],inactive
same,Potency,[2],inactive
same,Potency,[4],inactive
same,Potency,[5],inactive
same,"activity change, positive = activation",[6]; at 92.4 µM (top of the series),4.88% (inactive) and 5.46% (inactive)
same,Potency,[7],inactive
same,Potency,[8],inactive
same,Potency,[10],inactive
same,Potency,[9],inactive
OCCN1CCNCC1,Potency,[1],inactive
same,Potency,[2],inactive
same,Potency,[3],inactive
same,Potency,[4],inactive
same,Potency,[5],inactive
same,"activity change, positive = activation",[6]; at 92.4 µM (top of the series),9.65% (inactive) and -11.4% (inactive)
same,Potency,[7],inactive
same,Potency,[8],7.9 µM (active)
same,Potency,[10],inactive
same,Potency,[9],inactive
Cc1cccc([N+](=O)[O-])c1C(=O)O,Potency,[1],inactive
same,Potency,[2],inactive
same,Potency,[3],inactive
same,Potency,[4],inactive
same,Potency,[5],inactive
same,"activity change, positive = activation",[6]; at 92.4 µM (top of the series),4.9% (inactive)
same,Potency,[7],inactive
same,Potency,[8],inactive
same,Potency,[10],inactive
same,Potency,[9],inactive
CCCCCCCCCCCCCCCCCl,"activity change, negative = cytotoxicity",[1],8.74% [at 15.8 µM] (inactive)
same,activation (H2AX phosphorylation),[2],1.73% [at 31.6 µM] (inactive)
same,activation,[3],0.196% [at 15.8 µM] (inactive)
same,"activity change, negative = cytotoxicity",[4],2.02% [at 31.6 µM] (inactive)
same,"activity, negative = inhibition",[5],15.7% [at 19 µM] (inactive)
same,"activity change, positive = activation",[6]; at 19 µM (top of the series),7.84% (inactive)
same,"activity change, negative = cytotoxicity",[7],5.56% [at 15.8 µM] (inactive)
same,"activity change, negative = cytotoxic",[8],-2.48% [at 15.8 µM] (inactive)
same,cytotoxicity,[10],1.64% [at 15.8 µM] (inactive)
same,"activity change, negative = cytotoxic",[9],12.5% [at 15.8 µM] (inactive)
Cc1ccc(S(=O)(=O)Oc2ccc(N=Nc3ccc(-c4ccc(N=Nc5c(O)ccc6cc(S(=O)(=O)O)cc(S(=O)(=O)O)c56)c(C)c4)cc3C)cc2)cc1,Potency,[1],inactive
same,Potency,[2],inactive
same,Potency,[4],45.2 µM (active) and 29.3 µM (active)
same,Potency,[5],27.4 µM (active)
same,"activity change, positive = activation",[6]; at 42.5 µM (top of the series),-13.6% (inactive)
same,"activity change, positive = activation",[6]; at 92.4 µM (top of the series),-34.2% (inactive)
same,Potency,[8],inactive
same,Potency,[10],inactive
CC(=O)OCC1=C(C(=O)O)N2C(=O)[C@@H](NC(=O)Cc3cccs3)[C@H]2SC1,Potency,[1],inactive
same,Potency,[2],inactive
same,Potency,[3],inactive
same,Potency,[4],inactive
same,Potency,[7],inactive
same,Potency,[8],inactive
same,Potency,[10],inactive
same,Potency,[9],inactive
CCc1ccc(C(c2ccc(CC)cc2)C(Cl)Cl)cc1,Potency,[1],inactive
same,Potency,[2],inactive
same,Potency,[3],inactive
same,Potency,[4],115 µM (active)
same,Potency,[7],inactive
same,Potency,[10],inactive
same,Potency,[9],inactive
O=C(O)CCc1ccccc1,Potency,[1],inactive
same,Potency,[2],inactive
same,Potency,[4],inactive
same,Potency,[5],inactive
same,"activity change, positive = activation",[6]; at 92.4 µM (top of the series),0.886% (inactive)
same,Potency,[7],inactive
same,Potency,[8],inactive
same,Potency,[10],inactive
same,Potency,[9],inactive
COc1ccc(Cc2cnc(N)nc2N)cc1OC,Potency,[1],inactive
same,Potency,[2],inactive
same,Potency,[3],inactive
same,Potency,[4],inactive
same,Potency,[5],inactive
same,"activity change, positive = activation",[6]; at 42.5 µM (top of the series),4.01% (inactive)
same,Potency,[7],inactive
same,Potency,[8],inactive
same,Potency,[9],inactive
CCN(CC)c1ccc2c(C)cc(=O)oc2c1,Potency,[1],inactive
same,Potency,[2],inactive
same,Potency,[3],44 µM (active) and 43.6 µM (active)
same,Potency,[4],inactive
same,Potency,[7],inactive
same,Potency,[8],34.9 µM (active)
same,Potency,[10],inactive
same,Potency,[9],inactive
CCN(CC)C(=O)Nc1ccc(OCC(O)CNC(C)(C)C)c(C(C)=O)c1 (centres undefined),Potency,[1],inactive
same,Potency,[2],inactive
same,Potency,[3],inactive
same,Potency,[4],inactive
same,Potency,[5],inactive
same,"activity change, positive = activation",[6]; at 42.5 µM (top of the series),-6.6% (inactive)
same,Potency,[7],inactive
same,Potency,[8],inactive
same,Potency,[9],inactive
CC(C)(c1ccccc1)c1ccc(Nc2ccc(C(C)(C)c3ccccc3)cc2)cc1,Potency,[1],inactive
same,Potency,[2],inactive
same,Potency,[4],inactive
same,Potency,[5],15.3 µM (active) and inactive
same,"activity change, positive = activation",[6]; at 92.4 µM (top of the series),-43.2% (inactive) and -18.6% (inactive)
same,Potency,[7],inactive
same,Potency,[8],inactive
same,Potency,[10],inactive
same,Potency,[9],inactive
[Cl][In]([Cl])[Cl],Potency,[1],inactive
same,Potency,[2],inactive
same,Potency,[3],inactive
same,Potency,[4],inactive
same,Potency,[5],34.4 µM (active)
same,"activity change, positive = activation",[6]; at 92.4 µM (top of the series),-22.9% (inactive) and -30% (inactive)
same,Potency,[7],inactive
same,Potency,[10],inactive
same,Potency,[9],inactive
C#CC(C)(CC)OC(=O)c1ccccc1C(=O)O (centres undefined),Potency,[1],inactive
same,Potency,[2],inactive
same,Potency,[3],inactive
same,Potency,[4],inactive
same,Potency,[5],inactive
same,"activity change, positive = activation",[6]; at 42.5 µM (top of the series),0.513% (inactive)
same,Potency,[7],inactive
same,Potency,[8],inactive
same,Potency,[10],inactive
same,Potency,[9],inactive
Cc1ccc(-c2cc(C(F)(F)F)nn2-c2ccc(S(N)(=O)=O)cc2)cc1,Potency,[1],48.8 µM (active) and 54.9 µM (active) and inactive
same,Potency,[2],inactive
same,Potency,[4],100 µM (active) and 113 µM (active)
same,Potency,[5],27.2 µM (active) and 61.1 µM (active)
same,"activity change, positive = activation",[6]; at 42.5 µM (top of the series),-20.4% (inactive)
same,"activity change, positive = activation",[6]; at 92.4 µM (top of the series),-66.1% (inactive) and -48.6% (inactive)
same,Potency,[7],48.8 µM (active) and 49 µM (active)
same,Potency,[8],38.7 µM (active) and 30.9 µM (active)
same,Potency,[9],49 µM (active) and inactive
C=C(C)C1CC=C(C)C(OC(C)=O)C1 (centres undefined),Potency,[1],inactive
same,Potency,[2],inactive
same,Potency,[3],inactive
same,Potency,[4],inactive
same,Potency,[5],inactive
same,"activity change, positive = activation",[6]; at 92.4 µM (top of the series),2.18% (inactive) and 0.969% (inactive)
same,Potency,[7],inactive
same,Potency,[8],inactive
same,Potency,[10],inactive
same,Potency,[9],inactive
